The full list was thinned out, with hits kept by preference.
Tg IFNy HTS = blocks Toxoplasma gondii growth in the presence of IFN-gamma. Toxoplasma gondii growth in IFN-gamma-treated host cells; active compounds read low. activity change, negative = inhibition, % (no concentration beside the values). 69,000 compounds, 3.8% hits. AID 1259416; in the data active = activity change below about -70%, passing the limit was not always enough;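 also: host cells are HeLa cells infected with Toxoplasma gondii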
A number is an active result; . = inactive; ! = not confirmed by another sample.

SMILES	Tg IFNy HTS
Nc1nc2ccc(-c3nc4ccccc4[nH]3)cc2s1	.
COC(=O)c1sc(OC)cc1OC(=O)c1ccco1	.
C=CCOC1C2CCC1N(Cc1ccc3c(c1)OCO3)CCO2 (configuration not stated)	.
COc1ccc(OC)c(-c2cc(C(=O)NC(C)c3ccc4c(c3)CCC4)[nH]n2)c1 (configuration not stated)	.
COc1ccccc1C(=O)Nc1ccc(-c2nc(-c3ccccc3)co2)cc1	.
Cc1cccc(OCC(=O)N2CCC3(CC2)Nc2ccc(Cl)cc2-n2cccc23)c1	-107
COc1cccc(S(=O)(=O)N(C)C[C@@H]2OCc3ccccc3-c3c(n(C)c4ccccc34)C(=O)N([C@H](C)CO)C[C@@H]2C)c1	.
CCc1ccc(S(=O)(=O)N2CCc3nc(-c4ccc(OC)c(OC)c4)sc3C2)cc1	.
COCC1(C(=O)NC(C)c2cnn(-c3ccccc3F)c2)CCC1 (configuration not stated)	.
CN1CCN(c2ncnc3ccc(-c4cccc(-c5ccn[nH]5)c4)cc23)CC1	-79
c1coc(-c2nc(NCCN3CCCCC3)ncc2-c2ccncc2)c1	.
CCN(CC)C(=O)c1cc(=O)n(CC(=O)Nc2cccc(C)c2)c2ccccc12	.
CNC(=O)c1cc(=O)n(CC(=O)Nc2ccc(OC)c(OC)c2)c2ccccc12	.
CCOc1cc(CNCc2ccco2)ccc1OCc1cccs1	.
Cc1cc(=O)c2cc(Cl)ccc2s1	.
CN1CCc2cc(C(=O)N3CCCC3)c(N(C)C)nc2CC1	.
CCCCCCCCCCCCCCCC[N+](C)(C)CCN(Cc1ccc(OC)cc1)c1ncccn1	-84.2
N#Cc1cccc(NC2COC3(CCN(C(=O)NC4CC4)C3)C2)n1 (configuration not stated)	.
CC(C)(C)CC(=O)N1CCC2(CC1)CC(CC(=O)Nc1cccnc1)c1ccccc1O2 (configuration not stated)	.
O=C(Cc1ccc(O)cc1)NCCNC(=S)Nc1ccc(Cl)cc1	-96
CC(=O)N1CCC2(CCOCC2NC(=O)c2ccccc2)CC1 (configuration not stated)	-93.3
CCCn1ncc(C(=O)N2CCn3nc(C(=O)NC4CC4)cc3C2)c1C	.
CC(=O)N1[C@H](CN2CCCC2)C[C@H]2CN(C(=O)c3ccco3)CC[C@H]21	.
CC1CCN(S(=O)(=O)c2ccc3c(c2)CCC(=O)N3CC(=O)Nc2ccc(F)cc2)CC1	.
CSc1ccc2cc(CN(C)Cc3nccn3C)c(=O)[nH]c2c1	.
SMILES	Tg IFNy HTS
CC(C)C(=O)N1CCCc2cc(C(O)CN3CCC(COc4ccccn4)CC3)ccc21 (configuration not stated)	.
COCCCN(Cc1ccccn1)Cc1nc2ccccc2[nH]1	.
O=C(O)c1cc(-c2ccc3c(c2)OCO3)nc2ccc(Br)cc12	.
NC1CCCN(C(=O)c2cccc(-c3ccc(F)cc3)c2)CC1 (configuration not stated)	.
Cc1nc(C)c(C(=O)Nc2ccc3c(c2)CN(Cc2ccccc2)C3)o1	.
COC(=O)c1cnc(SCC(=O)Nc2cccc(Cl)c2)n1C	.
Cc1ccc(-c2coc(-c3ccc(NS(=O)(=O)c4ccc(C(C)(C)C)cc4)cc3)n2)c(C)c1	.
Cc1c(C)c(C)c(CSCc2n[nH]c(=S)n2-c2ccc(F)cc2)c(C)c1C	-86
N#C[C@H]1[C@H](c2ccccc2-c2ccc(F)cc2)[C@@H](CO)N1C(=O)Cc1cccnc1	.
CCOc1ccc(-c2noc(-c3c(O)c4ccccc4[nH]c3=O)n2)cc1OC	.
COc1ccccc1CNC(=O)Cn1c(=O)ccc2cc(S(=O)(=O)N3CCC(C)CC3)ccc21	.
Cc1cnc(N2CCN3C[C@H](OCc4ccccc4F)C[C@@H]3C2)nc1	.
O=C(NOCCO)c1cc(CN2OCCCC2=O)c(F)c(F)c1Nc1ccc(I)cc1F	.
CCC(=O)N1CCC2(CC1)CC(CC(=O)Nc1cccnc1)c1ccccc1O2 (configuration not stated)	.
O=C(NC(=S)Nc1ccc(S(=O)(=O)N2CCOCC2)cc1)c1cccs1	.
Cc1ccc(C)c(-c2coc(-c3ccc(NC(=O)Nc4cc(F)ccc4F)cc3)n2)c1	.
COc1ccc(-c2nc3c(s2)CN(S(=O)(=O)c2cc(F)ccc2C)CC3)cc1OC	.
CCCNC(=O)c1ccc2ccc(N3CCN(C(=O)N(C)C)CC3)n2c1	.
c1ccc(CN2CCN(c3ncnc4ccccc34)CC2)cc1	-85.7
Cc1ccc(C)c(NC(=O)N2CCC(c3nc(C(=O)N(C)C)c(C)o3)CC2)c1	.
Nc1[nH]nc2nc3ccccc3nc12	.
COc1coc(CN2CCCC3(CC2)CN(C)C(=O)O3)cc1=O (configuration not stated)	.
CCOc1ccccc1-c1nc(Cc2nc(-c3ccc(OC)cc3)oc2C)no1	-93
CCOC(=O)N1CCC2(CC1)OC(=O)C(C)=C2C(=O)Nc1cc(OC)cc(OC)c1	.
CC(=O)Nc1ccc(OCc2ncc(C(F)(F)F)cc2Cl)cc1	.
SMILES	Tg IFNy HTS
COCCO[C@@H]1C[C@@H]2CN(C(=O)c3cnc(C)cn3)CCN2C1	.
CCn1ccc(C(=O)N(C)C2Cc3ccccc3C2)cc1=O	.
O=C(CCc1ccc(Cl)cc1)N1CCCC(O)(CO)CC1 (configuration not stated)	.
CC(C)(C)Cn1c(N)nc2ccc(-c3[nH]c(C(C)(C)C)nc3-c3ccc(F)cc3)nc21	-83.1
Cc1nc(-c2cccnc2)ncc1C(=O)N1CC(c2ccncc2)C1	.
COc1ccc(CN(CCN(C)C)c2ncccn2)cc1	.
COc1ccc(S(=O)(=O)N(C)C[C@@H]2Oc3ccc(NC(=O)Nc4ccc(C(F)(F)F)cc4)cc3C(=O)N([C@H](C)CO)C[C@H]2C)cc1	-75
Cc1ccccc1NC(=O)c1c(O)c2ccccc2[nH]c1=O	.
CCN1C(=O)CCc2cc(NS(=O)(=O)c3ccc(C4CCCCC4)cc3)ccc21	-95
Cc1ccc(S(=O)(=O)NCCC(c2ccccc2)c2ccco2)cc1 (configuration not stated)	.
Cc1cc(C(=O)Nc2ccc(N3CCOCC3)cc2)nn1C	.
COc1cccc(C#Cc2ccc3c(c2)O[C@@H](CN(C)C(=O)CN2CCOCC2)[C@@H](C)CN([C@H](C)CO)S3(=O)=O)c1	.
CC(=O)c1c(C)nc(-c2cccs2)n1O	.
Cc1ccc(NCC(O)CN)c(Br)c1 (configuration not stated)	.
COCC(=O)Nc1ccc2c(c1)OC[C@@H](C)N(C)C[C@@H](C)[C@@H](OC)CN(C)C2=O	.
COc1ccc(NC(=O)C(=O)NCCc2csc(-c3ccc(F)cc3)n2)cc1OC	.
c1ccc2c(-c3cc(NC4CCNCC4)nc4[nH]ccc34)n[nH]c2c1	-75.1
NC(=O)c1csc(-c2cc(NC3CCCC3)nc3[nH]ccc23)n1	-76
Cc1nc(-c2cc(S(=O)(=O)N3CCC(C)CC3)c(C)s2)sc1C	.
COc1ccc(Cn2c(=O)[nH]c3cc(C(=O)O)ccc32)cc1	.
CCc1ccc(S(=O)(=O)N2CCC[C@@H]2C(=O)NCCc2csc(-c3ccccc3)n2)cc1	.
O=C(NCC(c1cccnc1)c1c[nH]c2ccccc12)Nc1cccc(Br)c1 (configuration not stated)	.
C[C@H](CO)N1C[C@H](C)[C@H](CN(C)C(=O)c2ccncc2)OCCCC[C@H](C)Oc2ccc(NS(=O)(=O)c3cccs3)cc2C1=O	.

Source: PubChem BioAssay (Broad Institute)
